Experimental data published in PubChem BioAssay AID1159580 (chemical genetic matrix, 2015).
“And” between values parts separate entries of the source, which are not always exact repeats. Identical values can stand only once. The whole screen tested about 5,500 compounds, of which about 2,000 (36%) were called active. Not shown: some 18% with an inconclusive outcome. Cut-off read from the data, not from the text of the source: active = normalized growth mostly below about 0.91 (no sharp cut-off); inconclusive = no clear call, values can overlap the other calls; inactive = mostly above about 0.92. This is one part of the list.

Test: chemical genetic growth profiling, strain panel (AID 1159580);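 note: tested at 20 µM; growth read once vehicle control cultures reached saturation at 30 °C; 1 = growth at the plate median or of vehicle wells; lower values mean less growth of the strain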
Conditions: S. cerevisiae deletion strains, growth OD

Measured: normalized growth

Cc1cc(C)cc(OCC2CNC(=O)O2)c1 (stereo unspecified)
inactive: locus YAL013W, strain DEP1, stronger effect = lower value 1.01 | locus YAL021C, strain ccr4, stronger effect = lower value 0.995 | locus YAL026C, strain drs2, stronger effect = lower value 0.977 | locus YAL030W, strain snc1, stronger effect = lower value 0.984 | locus YBL061C, strain skt5, stronger effect = lower value 0.97 | locus YBR009C, strain hhf1, stronger effect = lower value 0.985 | locus YBR021W, strain FUR4, stronger effect = lower value 1.02 | locus YBR023C, strain chs3, stronger effect = lower value 0.972 | locus YBR171W, strain sec66, stronger effect = lower value 0.963 | locus YBR229C, strain ROT2, stronger effect = lower value 1 | locus YBR231C, strain swc5, stronger effect = lower value 0.992 | locus YBR279W, strain paf1, stronger effect = lower value 0.969 | locus YCL011C, strain gbp2, stronger effect = lower value 0.977 | locus YCL016C, strain dcc1, stronger effect = lower value 0.979 | locus YCL029C, strain bik1, stronger effect = lower value 1.01 | locus YCL061C, strain MRC1, stronger effect = lower value 0.973 | locus YCL069W, strain vba3, stronger effect = lower value 0.975 | locus YCR088W, strain abp1, stronger effect = lower value 0.977 | locus YDL005C, strain med2, stronger effect = lower value 0.97 | locus YDL035C, strain GPR1, stronger effect = lower value 1.02 | locus YDL040C, strain nat1, stronger effect = lower value 0.972 | locus YDL074C, strain BRE1, stronger effect = lower value 1.03 | locus YDL101C, strain DUN1, stronger effect = lower value 1.02 | locus YDL134C, strain PPH21, stronger effect = lower value 1.02 | locus YDL185W, strain tfp1, stronger effect = lower value 1.02 | locus YDL192W, strain arf1, stronger effect = lower value 1.01 | locus YDR001C, strain nth1, stronger effect = lower value 0.979 | locus YDR069C, strain doa4, stronger effect = lower value 0.986 | locus YDR101C, strain arx1, stronger effect = lower value 1.01 | locus YDR137W, strain rgp1, stronger effect = lower value 0.92 | locus YDR150W, strain NUM1, stronger effect = lower value 1.02 | locus YDR159W, strain sac3, stronger effect = lower value 0.986 | locus YDR162C, strain NBP2, stronger effect = lower value 1.03 | locus YDR195W, strain ref2 0.97 | locus YDR297W, strain sur2, stronger effect = lower value 0.976 | locus YDR318W, strain mcm21, stronger effect = lower value 1.02 | locus YDR334W, strain swr1, stronger effect = lower value 0.966 | locus YDR335W, strain msn5, stronger effect = lower value 0.971 | locus YDR388W, stronger effect = lower value 1.01 | locus YDR392W, strain spt3, stronger effect = lower value 0.983 | locus YDR502C, strain sam2, stronger effect = lower value 1.02 | locus YEL003W, strain gim4, stronger effect = lower value 0.981 | locus YEL037C, strain rad23, stronger effect = lower value 0.979 | locus YEL061C, strain CIN8 (second series), stronger effect = lower value 0.966 | locus YEL061C, strain CIN8, stronger effect = lower value 1 | locus YER015W, strain faa2, stronger effect = lower value 0.982 | locus YER016W, strain bim1, stronger effect = lower value 0.983 | locus YER110C, stronger effect = lower value 1.01 | locus YER111C, strain swi4, stronger effect = lower value 0.971 | locus YER155C, strain BEM2 (second series), stronger effect = lower value 0.972 | locus YER155C, strain BEM2, stronger effect = lower value 1.02 | locus YER167W, strain BCK2, stronger effect = lower value 1.02 | locus YGL078C, strain dbp3, stronger effect = lower value 1.01 | locus YGL086W, strain mad1, stronger effect = lower value 1.01 | locus YGL167C, strain pmr1, stronger effect = lower value 0.971 | locus YGL173C, strain kem1, stronger effect = lower value 0.966 | locus YGL227W, strain vid30, stronger effect = lower value 0.972 | locus YGL240W, strain doc1, stronger effect = lower value 0.976 | locus YGL248W, strain PDE1, stronger effect = lower value 1.01 | locus YGL253W, strain hxk2, stronger effect = lower value 0.97 | locus YGR078C, strain PAC10, stronger effect = lower value 1.01 | locus YGR135W, strain pre9, stronger effect = lower value 0.998 | locus YGR229C, strain SMI1, stronger effect = lower value 1.02 | locus YGR252W, strain gcn5, stronger effect = lower value 1 | locus YHR013C, strain ard1, stronger effect = lower value 0.928 | locus YHR027C, strain rpn1, stronger effect = lower value 0.964 | locus YHR030C, strain SLT2, stronger effect = lower value 1.01 and 1.04 | locus YHR079C, strain IRE1 (second series), stronger effect = lower value 1.02 | locus YHR079C, strain IRE1, stronger effect = lower value 1.05 | locus YHR094C, strain hxt1, stronger effect = lower value 1.02 | locus YHR129C, strain ARP1, stronger effect = lower value 1.02 | locus YHR142W, strain chs7, stronger effect = lower value 0.968 | locus YHR200W, strain rpn10, stronger effect = lower value 1.02 | locus YIL066C, strain RNR3, stronger effect = lower value 1.02 | locus YIL073C, strain SPO22, stronger effect = lower value 1.03 | locus YIL125W, strain kgd1, stronger effect = lower value 1.01 | locus YIR030C, strain dcg1, stronger effect = lower value 1.02 | locus YJL092W, strain hpr5, stronger effect = lower value 0.972 | locus YJL095W, strain BCK1 (second series), stronger effect = lower value 0.971 | locus YJL095W, strain BCK1, stronger effect = lower value 1.01 and 1.02 | locus YJL115W, strain asf1, stronger effect = lower value 0.965 | locus YJL129C, strain trk1, stronger effect = lower value 0.974 | locus YJL134W, strain LCB3, stronger effect = lower value 1.02 | locus YJL154C, strain vps35, stronger effect = lower value 0.973 | locus YJL164C, strain tpk1, stronger effect = lower value 0.98 | locus YJL166W, strain qcr8, stronger effect = lower value 0.981 | locus YJL168C, strain set2, stronger effect = lower value 1.02 | locus YJL187C, strain SWE1 (second series), stronger effect = lower value 1.01 | locus YJL187C, strain SWE1, stronger effect = lower value 0.982 | locus YJR043C, strain POL32, stronger effect = lower value 1.02 | locus YJR066W, strain TOR1, stronger effect = lower value 0.99
